Experimental data: paper PMC11062922 (Nature Chemical Biology, 2023)
Where two headings read alike, the source gives them in different places.

Assays:
Design in all cases: species or system human, MV4-11 + K-562 + COLO205 + SK-N-BE2 + OVCAR-8
CDKL5 = details: read-out: apparent Kd, compound concentrations: 100 nM and 1000 nM (sheet 'Samples'), n = 1
CLK1 = details: read-out: apparent Kd, compound concentrations: 100 nM and 1000 nM (sheet 'Samples'), n = 1
CLK2 = details: read-out: apparent Kd; compound concentrations: 100 nM and 1000 nM (sheet 'Samples'), CATDS: 0.135718758721844; n = 1
GSK3A = details: read-out: apparent Kd; compound concentrations: 100 nM and 1000 nM (sheet 'Samples'), CATDS: 0.18937077321649401; n = 1
GSK3B = details: read-out: apparent Kd; compound concentrations: 100 nM and 1000 nM (sheet 'Samples'), CATDS: 0.20850333664225901; n = 1
ICK = details: read-out: apparent Kd; compound concentrations: 100 nM and 1000 nM (sheet 'Samples'), CATDS: 0.107034687138564; n = 1
PRKCA = details: read-out: apparent Kd; compound concentrations: 100 nM and 1000 nM (sheet 'Samples'), CATDS: 8.3091420111897102E-2; n = 1
PRKCB = details: read-out: apparent Kd; compound concentrations: 100 nM and 1000 nM (sheet 'Samples'), CATDS: 7.1835327532873305E-2; n = 1
PRKCD = details: read-out: apparent Kd; compound concentrations: 100 nM and 1000 nM (sheet 'Samples'), CATDS: 8.6510432478471705E-2; n = 1
PRKCQ = details: read-out: apparent Kd; compound concentrations: 100 nM and 1000 nM (sheet 'Samples'), CATDS: 8.9522770196270404E-2; n = 1
MAPK10 = details: read-out: apparent Kd; compound concentrations: 100 nM and 1000 nM (sheet 'Samples'), CATDS: 0.149195814483779; n = 1
MAPK14 = details: read-out: apparent Kd, compound concentrations: 100 nM and 1000 nM (sheet 'Samples'), n = 1
MAPK9 = details: read-out: apparent Kd; compound concentrations: 100 nM and 1000 nM (sheet 'Samples'), CATDS: 0.14319279027503101; n = 1
MAPKAPK2 = details: read-out: apparent Kd, compound concentrations: 100 nM and 1000 nM (sheet 'Samples'), n = 1
ERBB3 = details: read-out: apparent Kd; compound concentrations: 100 nM and 1000 nM (sheet 'Samples'), CATDS: 0.345701208148325; n = 1
MYLK3 = details: read-out: apparent Kd; compound concentrations: 100 nM and 1000 nM (sheet 'Samples'), CATDS: 0.366305815038865; n = 1
CDK4 = details: read-out: apparent Kd; compound concentrations:100 nM and 1000 nM (sheet 'Samples'); n = 1
NNT = details: read-out: apparent Kd; compound concentrations:100 nM and 1000 nM (sheet 'Samples'); n = 1
CLK4 = details: read-out: apparent Kd; compound concentrations: 100 nM and 1000 nM (sheet 'Samples'), CATDS: 0.16932447657893401; n = 1
CSNK2A1;CSNK2A3 = details: read-out: apparent Kd; compound concentrations: 100 nM and 1000 nM (sheet 'Samples'), CATDS: 0.234359592666399; n = 1
CSNK2A2 = details: read-out: apparent Kd; compound concentrations: 100 nM and 1000 nM (sheet 'Samples'), CATDS: 0.363288777813424; n = 1
DYRK1A = details: read-out: apparent Kd; compound concentrations: 100 nM and 1000 nM (sheet 'Samples'), CATDS: 0.15776551091334201; n = 1
MAPK11 = details: read-out: apparent Kd; compound concentrations: 100 nM and 1000 nM (sheet 'Samples'), CATDS: 0.67677633408210103; n = 1
CDK6 = details: read-out: apparent Kd; compound concentrations:100 nM and 1000 nM (sheet 'Samples'); n = 1
HSP90B1 = details: read-out: apparent Kd; compound concentrations:100 nM and 1000 nM (sheet 'Samples'); n = 1
MAP2K1 = details: read-out: apparent Kd; compound concentrations:100 nM and 1000 nM (sheet 'Samples'); n = 1
MAP2K2 = details: read-out: apparent Kd; compound concentrations:100 nM and 1000 nM (sheet 'Samples'); n = 1
NQO1 = details: read-out: apparent Kd; compound concentrations:100 nM and 1000 nM (sheet 'Samples'); n = 1

Cn1cc(C2=C(c3cn(C)c4cc(N)ccc34)C(=O)NC2=O)c2ccccc21 [RO0317511-000]
potency estimated from few doses (CDKL5; CATDS: 7.1774388141359599E-2): 1.81 µM
potency estimated from few doses (CLK1; CATDS: 9.43888536674687E-2): 0.816 µM
potency estimated from few doses (CLK2): 0.386 µM
potency estimated from few doses (GSK3A): 0.223 µM
potency estimated from few doses (GSK3B): 0.193 µM
potency estimated from few doses (ICK): 0.614 µM
potency estimated from few doses (PRKCA): 1.14 µM
potency estimated from few doses (PRKCB): 1.8 µM
potency estimated from few doses (PRKCD): 1.02 µM
potency estimated from few doses (PRKCQ): 0.93 µM

Cl.Cn1c(=O)c(Oc2ccc(F)cc2F)cc2cnc(N[C@H]3CCOC3)nc21 [RO3311017-001]
potency estimated from few doses (CDKL5; CATDS: 0.14258501509608601): 1.54 µM
potency estimated from few doses (MAPK10): 1.26 µM
potency estimated from few doses (MAPK14; CATDS: 0.62465881952288804): 0.0192 µM
potency estimated from few doses (MAPK9): 1.51 µM
potency estimated from few doses (MAPKAPK2; CATDS: 0.37042886154437599): 0.0545 µM

COc1cccc(-n2ncc3c(N/N=C/c4ccc(F)cc4)ncnc32)c1 [GW817396X]
potency estimated from few doses (CDKL5; CATDS: 0.29608844643475601): 2.11 µM
potency estimated from few doses (ERBB3): 1.52 µM
potency estimated from few doses (MYLK3): 1.36 µM

O=C1NC(=O)C(c2ccc(Cl)cc2)=C1Nc1ccc(O)cc1 [SB-340867]
potency estimated from few doses (CDK4): 1.97 µM
potency estimated from few doses (NNT): 1.72 µM

CCOc1ccccc1CCNC1=NC(=O)/C(=C/c2ccc3ncccc3c2)S1 [RO4503314-000]
potency estimated from few doses (CLK1; CATDS: 0.17433508542258599): 0.469 µM
potency estimated from few doses (CLK4): 0.505 µM
potency estimated from few doses (CSNK2A1;CSNK2A3): 0.246 µM
potency estimated from few doses (CSNK2A2): 0.118 µM
potency estimated from few doses (DYRK1A): 0.615 µM

Cl.Nc1c(C(=O)c2cccc(-c3ccncc3)c2)cnn1-c1ccc(F)cc1F [RO1166300-001]
potency estimated from few doses (CDKL5; CATDS: 0.17547829897004599): 1.83 µM
potency estimated from few doses (MAPK11): 0.0823 µM
potency estimated from few doses (MAPK14; CATDS: 0.205012911986655): 1.06 µM
potency estimated from few doses (MAPKAPK2; CATDS: 0.2534240729319): 0.584 µM

CC(C(=O)NC1CCN(c2ccnc(Nc3ccc(F)cc3)n2)C1)c1ccc(Cl)cc1 (stereo not drawn) [GSK1379713A]
potency estimated from few doses (CDK6): 2.08 µM
potency estimated from few doses (HSP90B1): 0.088 µM
potency estimated from few doses (MAP2K1): 2.23 µM
potency estimated from few doses (MAP2K2): 1.46 µM
potency estimated from few doses (NNT): 1.4 µM
potency estimated from few doses (NQO1): 1.65 µM

COc1cc(C)c(N(C)C(=O)CN(C)C)cc1Nc1nc(Nc2cccc(F)c2C(N)=O)c2cc[nH]c2n1 [GSK2219385_KCGS]
potency estimated from few doses (CDK6): 1.85 µM
